Experimental data taken from the supplement of paper PMC10849652.
About 7,900 targets were measured; listed, in parts, are those with a hit and a random draw of the rest. About 0.6% of all pairs of compound and target were hits. Values without a mark were called inactive.

What was measured:
Assay in all cases: log2 fold change, soluble protein after heating vs DMSO (PISA); higher = thermal stabilisation; K562 cells, 10 uM, 30 min; active = over 0.2 and 3.5 SD of the protein, either way, in both replicates (recomputed)
[1] = compound: CC[C@@H]1C(=O)N(C)c2cnc(Nc3ccc(C(=O)NC4CCN(C)CC4)cc3OC)nc2N1C1CCCC1
In short: (§1)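 Soluble protein was quantified by TMTpro 16plex LC-MS/MS after channel sums were equalised. It was obtained as the supernatant after 21,000xg for 90 min from pooled aliquots of K562 cells (2×10^6 cells/mL, 10 μM compound, 30 min) heated for 3 min across 48°C-58°C and extracted in PBS with 0.5% NP-40 at 4°C. Thermal stability values are relative to control samples and come from duplicates. They are given as log2 fold changes.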

volasertib = compound: CC[C@@H]1C(=O)N(C)c2cnc(Nc3ccc(C(=O)N[C@H]4CC[C@H](N5CCN(CC6CC6)CC5)CC4)cc3OC)nc2N1C(C)C [volasertib]
In short: as §1

epoxomicin = compound: CC[C@H](C)[C@@H](C(=O)N[C@@H]([C@@H](C)O)C(=O)N[C@@H](CC(C)C)C(=O)[C@]1(CO1)C)NC(=O)[C@H]([C@@H](C)CC)N(C)C(=O)C [epoxomicin]
In short: as §1

[2] = compound: CCn1c(C(=O)N(C2CC2)C2CC2)cc2c3c(ncn3C)c(Nc3cc(C)n(C)n3)nc21
In short: as §1

[3] = compound: CCn1cc(-c2ccnc3[nH]c(-c4cccc(CN(C)C)c4)cc23)c(-c2ccc(NC(=O)N(C)C)cc2)n1
In short: as §1

[4] = compound: CN(C)CC(=O)Nc1ccc2[nH]c(=O)c3ccccc3c2c1
In short: as §1

rosiglitazone = compound: CN(CCOC1=CC=C(C=C1)C[C@H]2C(=O)NC(=O)S2)C3=CC=CC=N3 (racemic) [rosiglitazone]
In short: as §1

[5] = compound: CN1C2=C(C3=C1C(=O)N(N=C3)CC4=CC(=CC=C4)N)SC(=C2)S(=O)C
In short: as §1

[6] = compound: CN1CCC(CNc2ccc3ncc(-c4cccc(OC(F)(F)F)c4)n3n2)CC1
In short: as §1

saracatinib = compound: CN1CCN(CCOc2cc(OC3CCOCC3)c3c(Nc4c(Cl)ccc5c4OCO5)ncnc3c2)CC1 [saracatinib]
In short: as §1

sotrastaurin = compound: CN1CCN(c2nc(C3=C(c4c[nH]c5ccccc45)C(=O)NC3=O)c3ccccc3n2)CC1 [sotrastaurin]
In short: as §1

alvocidib = compound: CN1CC[C@H](c2c(O)cc(O)c3c(=O)cc(-c4ccccc4Cl)oc23)[C@H](O)C1 [alvocidib]
In short: as §1

Tubastatin A = compound: CN1CCc2c(c3ccccc3n2Cc2ccc(C(=O)NO)cc2)C1 [Tubastatin A]
In short: as §1

[7] = compound: CNC(=O)C1=CC=CC=C1NC2=NC(=NC=C2Cl)NC3=C(C=C(C=C3)N4CCOCC4)OC
In short: as §1

defactinib = compound: CNC(=O)c1ccc(Nc2ncc(C(F)(F)F)c(NCc3nccnc3N(C)S(C)(=O)=O)n2)cc1 [defactinib]
In short: as §1

rucaparib = compound: CNCc1ccc(-c2[nH]c3cc(F)cc4c3c2CCNC4=O)cc1 [rucaparib]
In short: as §1

[8] = compound: CNc1nc(-c2ccc3c(N)n[nH]c3c2)cc(N2C[C@@H](C(=O)NC3CCCCC3)CC[C@H]2C)n1
In short: as §1

encorafenib = compound: COC(=O)N[C@@H](C)CNc1nccc(-c2cn(C(C)C)nc2-c2cc(Cl)cc(NS(C)(=O)=O)c2F)n1 [encorafenib]
In short: as §1

[9] = compound: COC(=O)[C@H](CCSC)NC(=O)C1=C(C=C(C=C1)NC[C@H](CS)N)C2=CC=CC=C2
In short: as §1

[10] = compound: CC[C@H](C)N1C=C(C2=C(C=C(C=C21)C3=CN=C(C=C3)N4CCNCC4)C(=O)NCC5=C(C=C(NC5=O)C)C)C
In short: as §1

Sequence of UniProt Q9HCU9 (Q9HCU9 whole entry, looked up): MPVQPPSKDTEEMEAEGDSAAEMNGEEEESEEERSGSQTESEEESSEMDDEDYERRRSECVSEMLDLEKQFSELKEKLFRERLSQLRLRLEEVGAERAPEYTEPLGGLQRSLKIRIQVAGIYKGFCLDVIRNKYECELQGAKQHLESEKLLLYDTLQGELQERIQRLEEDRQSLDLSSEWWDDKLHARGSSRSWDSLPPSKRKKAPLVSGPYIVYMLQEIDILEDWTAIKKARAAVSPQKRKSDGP
Sequence of UniProt Q4L235 (Q4L235 whole entry, looked up): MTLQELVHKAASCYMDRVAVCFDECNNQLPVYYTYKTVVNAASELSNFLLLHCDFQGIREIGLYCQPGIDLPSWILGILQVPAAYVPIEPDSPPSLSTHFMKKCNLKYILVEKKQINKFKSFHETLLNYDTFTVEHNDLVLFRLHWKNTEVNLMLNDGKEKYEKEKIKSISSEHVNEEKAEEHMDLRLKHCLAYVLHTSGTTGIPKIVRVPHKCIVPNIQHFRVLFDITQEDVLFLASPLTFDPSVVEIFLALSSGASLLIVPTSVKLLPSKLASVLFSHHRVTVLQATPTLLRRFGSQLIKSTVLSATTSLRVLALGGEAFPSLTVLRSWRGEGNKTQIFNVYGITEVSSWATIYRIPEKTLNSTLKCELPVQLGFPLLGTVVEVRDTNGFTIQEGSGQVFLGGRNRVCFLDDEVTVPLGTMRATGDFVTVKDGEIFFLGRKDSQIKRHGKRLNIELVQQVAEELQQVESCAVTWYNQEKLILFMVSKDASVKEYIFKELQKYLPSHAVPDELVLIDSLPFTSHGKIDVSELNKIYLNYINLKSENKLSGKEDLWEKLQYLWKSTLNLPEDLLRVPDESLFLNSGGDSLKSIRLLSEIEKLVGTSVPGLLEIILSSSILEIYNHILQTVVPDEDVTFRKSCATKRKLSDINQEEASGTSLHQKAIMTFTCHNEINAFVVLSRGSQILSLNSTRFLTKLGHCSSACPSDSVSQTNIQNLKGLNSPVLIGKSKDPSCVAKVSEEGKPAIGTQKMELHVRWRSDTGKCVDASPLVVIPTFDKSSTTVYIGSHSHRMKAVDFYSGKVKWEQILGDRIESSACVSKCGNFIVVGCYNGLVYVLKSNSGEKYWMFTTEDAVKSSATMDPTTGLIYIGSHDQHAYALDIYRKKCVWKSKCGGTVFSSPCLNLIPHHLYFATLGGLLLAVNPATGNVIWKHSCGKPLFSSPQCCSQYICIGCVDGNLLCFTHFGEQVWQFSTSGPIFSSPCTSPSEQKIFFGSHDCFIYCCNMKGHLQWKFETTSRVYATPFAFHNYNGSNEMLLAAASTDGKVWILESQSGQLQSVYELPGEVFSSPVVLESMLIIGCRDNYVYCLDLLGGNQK
Sequence of UniProt Q9H7T9 (Q9H7T9 whole entry, looked up): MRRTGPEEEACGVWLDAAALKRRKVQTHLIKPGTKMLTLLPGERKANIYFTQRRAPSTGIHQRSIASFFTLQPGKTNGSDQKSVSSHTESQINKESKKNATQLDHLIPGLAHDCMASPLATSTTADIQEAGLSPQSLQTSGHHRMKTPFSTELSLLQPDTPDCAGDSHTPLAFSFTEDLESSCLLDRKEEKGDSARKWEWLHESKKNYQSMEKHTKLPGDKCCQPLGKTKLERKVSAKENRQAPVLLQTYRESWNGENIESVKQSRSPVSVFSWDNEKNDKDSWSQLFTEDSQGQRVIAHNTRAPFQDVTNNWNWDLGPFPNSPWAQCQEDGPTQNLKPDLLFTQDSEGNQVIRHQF
Sequence of UniProt Q9UNK9 (Q9UNK9 whole entry, looked up): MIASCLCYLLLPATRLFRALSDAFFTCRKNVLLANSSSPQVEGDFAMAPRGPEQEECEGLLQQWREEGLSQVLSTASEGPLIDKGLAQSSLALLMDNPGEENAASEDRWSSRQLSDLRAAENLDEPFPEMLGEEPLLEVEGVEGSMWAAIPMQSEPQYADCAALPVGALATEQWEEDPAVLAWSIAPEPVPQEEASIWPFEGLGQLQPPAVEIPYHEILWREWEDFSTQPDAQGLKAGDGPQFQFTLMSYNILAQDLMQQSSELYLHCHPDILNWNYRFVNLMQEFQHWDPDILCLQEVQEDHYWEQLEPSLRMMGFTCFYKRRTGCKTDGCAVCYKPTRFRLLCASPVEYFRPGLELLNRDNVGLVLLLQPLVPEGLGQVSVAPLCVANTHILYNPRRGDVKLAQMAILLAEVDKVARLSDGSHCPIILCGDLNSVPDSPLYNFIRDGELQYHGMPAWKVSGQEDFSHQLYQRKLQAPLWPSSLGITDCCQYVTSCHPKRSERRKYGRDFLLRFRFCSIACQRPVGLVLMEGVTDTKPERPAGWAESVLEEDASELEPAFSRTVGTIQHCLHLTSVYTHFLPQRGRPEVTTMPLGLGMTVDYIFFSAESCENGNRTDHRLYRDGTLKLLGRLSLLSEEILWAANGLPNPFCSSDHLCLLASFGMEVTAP
Sequence of UniProt Q14CW9 (Q14CW9 whole entry, looked up): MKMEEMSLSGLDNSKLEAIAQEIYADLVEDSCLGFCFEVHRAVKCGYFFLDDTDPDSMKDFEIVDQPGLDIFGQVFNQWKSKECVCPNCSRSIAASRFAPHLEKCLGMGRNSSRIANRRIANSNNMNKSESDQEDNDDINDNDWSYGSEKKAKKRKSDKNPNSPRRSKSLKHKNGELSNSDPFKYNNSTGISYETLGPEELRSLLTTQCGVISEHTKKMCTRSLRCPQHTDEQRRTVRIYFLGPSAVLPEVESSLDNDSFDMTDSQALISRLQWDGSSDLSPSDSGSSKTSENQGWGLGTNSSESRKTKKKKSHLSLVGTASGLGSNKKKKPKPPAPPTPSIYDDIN
Sequence of UniProt P35612 (P35612 whole entry, looked up): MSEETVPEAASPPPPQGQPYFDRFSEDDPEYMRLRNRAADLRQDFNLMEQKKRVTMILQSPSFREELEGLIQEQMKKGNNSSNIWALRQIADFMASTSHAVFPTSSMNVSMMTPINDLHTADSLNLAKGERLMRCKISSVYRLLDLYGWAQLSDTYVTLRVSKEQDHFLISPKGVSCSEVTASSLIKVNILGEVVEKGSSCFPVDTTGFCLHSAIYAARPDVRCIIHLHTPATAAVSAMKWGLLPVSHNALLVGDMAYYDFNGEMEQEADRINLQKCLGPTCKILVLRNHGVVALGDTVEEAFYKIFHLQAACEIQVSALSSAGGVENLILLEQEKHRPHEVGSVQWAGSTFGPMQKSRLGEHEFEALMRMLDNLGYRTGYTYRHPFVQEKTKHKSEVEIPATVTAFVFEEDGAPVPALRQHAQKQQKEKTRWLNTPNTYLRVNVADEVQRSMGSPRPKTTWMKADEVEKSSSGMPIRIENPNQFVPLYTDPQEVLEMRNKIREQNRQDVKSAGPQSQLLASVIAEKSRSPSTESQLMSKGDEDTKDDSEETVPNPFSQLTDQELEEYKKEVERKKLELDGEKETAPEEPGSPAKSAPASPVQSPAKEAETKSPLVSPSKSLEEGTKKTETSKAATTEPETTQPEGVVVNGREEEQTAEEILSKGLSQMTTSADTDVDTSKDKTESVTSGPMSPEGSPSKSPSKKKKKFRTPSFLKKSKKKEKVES
Sequence of UniProt Q9UQB8 (Q9UQB8 whole entry, looked up): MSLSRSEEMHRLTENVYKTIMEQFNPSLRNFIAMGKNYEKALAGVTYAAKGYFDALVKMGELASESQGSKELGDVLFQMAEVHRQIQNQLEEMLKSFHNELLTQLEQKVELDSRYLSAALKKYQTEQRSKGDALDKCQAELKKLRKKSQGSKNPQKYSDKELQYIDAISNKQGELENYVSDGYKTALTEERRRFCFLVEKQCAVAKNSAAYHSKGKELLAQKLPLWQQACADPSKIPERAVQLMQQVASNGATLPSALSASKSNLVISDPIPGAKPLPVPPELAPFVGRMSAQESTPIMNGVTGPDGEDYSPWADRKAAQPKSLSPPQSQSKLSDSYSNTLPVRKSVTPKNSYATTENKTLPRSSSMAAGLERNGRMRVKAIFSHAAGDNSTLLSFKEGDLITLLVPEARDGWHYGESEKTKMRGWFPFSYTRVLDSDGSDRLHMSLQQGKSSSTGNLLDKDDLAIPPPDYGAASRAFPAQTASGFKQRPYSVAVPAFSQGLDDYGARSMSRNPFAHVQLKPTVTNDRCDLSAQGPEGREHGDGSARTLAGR
Sequence of UniProt Q8IUR7 (Q8IUR7 whole entry, looked up): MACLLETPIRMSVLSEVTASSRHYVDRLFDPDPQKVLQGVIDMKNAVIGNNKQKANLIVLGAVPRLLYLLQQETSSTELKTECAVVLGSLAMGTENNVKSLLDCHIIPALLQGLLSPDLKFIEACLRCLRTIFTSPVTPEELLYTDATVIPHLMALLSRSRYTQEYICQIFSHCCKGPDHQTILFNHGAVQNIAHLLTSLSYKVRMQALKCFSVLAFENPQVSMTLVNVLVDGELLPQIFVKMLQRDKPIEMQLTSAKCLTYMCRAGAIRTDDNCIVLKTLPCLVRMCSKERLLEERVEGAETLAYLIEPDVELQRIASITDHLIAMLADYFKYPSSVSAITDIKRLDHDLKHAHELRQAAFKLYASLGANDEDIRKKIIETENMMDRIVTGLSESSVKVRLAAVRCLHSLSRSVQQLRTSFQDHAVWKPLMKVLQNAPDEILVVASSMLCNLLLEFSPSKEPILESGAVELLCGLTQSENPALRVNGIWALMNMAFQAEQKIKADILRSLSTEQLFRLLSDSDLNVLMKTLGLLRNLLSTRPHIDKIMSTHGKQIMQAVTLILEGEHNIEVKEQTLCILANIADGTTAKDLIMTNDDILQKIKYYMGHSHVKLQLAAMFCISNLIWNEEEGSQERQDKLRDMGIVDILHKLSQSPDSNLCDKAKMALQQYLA
Sequence of UniProt P55008 (P55008 whole entry, looked up): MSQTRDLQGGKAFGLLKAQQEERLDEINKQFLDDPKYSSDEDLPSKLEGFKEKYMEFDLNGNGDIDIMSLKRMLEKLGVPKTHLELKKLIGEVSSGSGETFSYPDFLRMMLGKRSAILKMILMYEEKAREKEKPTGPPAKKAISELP
Sequence of UniProt Q8IXM2 (Q8IXM2 whole entry, looked up): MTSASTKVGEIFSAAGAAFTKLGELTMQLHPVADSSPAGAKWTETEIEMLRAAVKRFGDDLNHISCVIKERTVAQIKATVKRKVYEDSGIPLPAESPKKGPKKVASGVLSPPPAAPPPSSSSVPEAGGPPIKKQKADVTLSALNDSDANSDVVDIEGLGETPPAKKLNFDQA

| Target | log2 fold change [1] | log2 fold change (volasertib) | log2 fold change (epoxomicin) | log2 fold change [2] | log2 fold change [3] | log2 fold change [4] | log2 fold change (rosiglitazone) | log2 fold change [5] | log2 fold change [6] | log2 fold change (saracatinib) | log2 fold change (sotrastaurin) | log2 fold change (alvocidib) | log2 fold change (Tubastatin A) | log2 fold change [7] | log2 fold change (defactinib) | log2 fold change (rucaparib) | log2 fold change [8] | log2 fold change (encorafenib) | log2 fold change [9] | log2 fold change [10] |
| --- | --- | --- | --- | --- | --- | --- | --- | --- | --- | --- | --- | --- | --- | --- | --- | --- | --- | --- | --- | --- |
| ALKBH4 (UniProt Q9NXW9) | -0.064 | -0.263 | 0.117 | -0.02 | -0.023 | 0.056 | 0.037 | -0.077 | -0.082 | -0.072 | -0.106 | -0.227 | 0.086 | 0.198 | -0.056 | 0.07 | 0.03 | 0.074 | 0.071 | – |
| AFDN isoform 1 (UniProt P55196) | -0.019 | – | 0.064 | -0.104 | -0.075 | -0.069 | 0.104 | 0.111 | 0.062 | -0.192 | -0.047 | -0.182 | – | -0.025 | 0.021 | 0.009 | -0.175 | 0.018 | -0.302 | – |
| AUNIP isoform 2 (UniProt Q9H7T9) | – | -0.03 | – | 0.013 | – | -0.163 | – | -0.031 | – | -0.007 | -0.085 | 0.053 | 0.278 | 0.189 | 0.043 | – | -0.086 | – | 0.342 | – |
| ARL4A (UniProt P40617) | – | – | – | – | – | – | 0.063 | – | – | – | – | – | – | – | – | – | – | – | – | – |
| ATXN7L3 isoform 2 (UniProt Q14CW9) | -0.042 | – | – | 0.036 | – | – | -0.2 | – | – | – | 0.098 | – | – | -0.038 | – | 0.669 (active) | – | 0 | – | -0.166 |
| ADAM15 (UniProt Q13444) | – | -0.103 | 0.034 | -0.177 | -0.001 | 0.066 | -0.099 | -0.028 | -0.016 | -0.241 | -0.034 | -0.091 | 0.065 | -0.211 | -0.04 | – | 0.073 | – | 0.056 | -0.02 |
| AZI2 (UniProt Q9H6S1) | -0.021 | – | – | -0.041 | – | 0.062 | -0.001 | – | – | – | -0.046 | – | -0.078 | 0.453 (active) | 0.018 | -0.12 | – | 0.012 | -0.093 | -0.063 |
| ABCA4 (UniProt P78363) | 0.117 | – | -0.046 | -0.172 | -0.163 | – | 0.015 | – | -0.087 | – | -0.249 | 0.277 | 0.246 | -0.152 | – | 0.006 | – | 0.006 | – | -0.202 |
| ARFIP1 isoform 2 (UniProt P53367) | – | -0.134 | -0.004 | -0.102 | 0.259 | – | 0.088 | -0.124 | -0.512 (active) | 0.026 | -0.041 | – | – | -0.268 | – | – | 0.279 | – | – | 0.071 |
| ANGEL1 (UniProt Q9UNK9) | – | – | – | – | – | 0.038 | -0.008 | – | – | – | – | – | 0.089 | – | -0.076 | – | – | – | 0.095 | – |
| ARMC8 isoform 6 (UniProt Q8IUR7) | – | – | – | -0.196 | – | 0.016 | -0.004 | – | – | – | – | – | – | -0.088 | -0.114 | – | – | – | 0.108 | 0.048 |
| ADD2 isoform 9 (UniProt P35612) | – | -0.1 | – | – | – | – | 0.196 | – | – | – | -0.122 | – | – | – | – | – | – | – | – | – |
| AP2M1 (UniProt C9JTK4) | 0.03 | – | 0.027 | – | – | -0.243 | -0.016 | -0.049 | – | -0.109 | 0.055 | 0.203 | -0.045 | – | -0.053 | 0.07 | -0.019 | -0.048 | 0.193 | -0.051 |
| ACTR3B (UniProt Q9P1U1) | – | -0.063 | – | 0.038 | -0.047 | -0.05 | – | – | 0.048 | – | – | – | -0.01 | -0.004 | 0.037 | – | – | – | -0.01 | 0.261 |
| ACVR1 (UniProt Q04771) | -0.104 | -0.2 | 0.16 | -0.036 | 0.065 | -0.095 | – | -0.111 | 0.925 (active) | – | -0.081 | 0.047 | -0.042 | 0 | -0.095 | 0.029 | -0.106 | 0.122 | -0.156 | – |
| BAP18 isoform 3 (UniProt Q8IXM2) | – | – | – | -0.028 | 0.028 | – | – | – | 0.2 | – | – | – | 0.301 | -0.129 | – | – | – | – | – | – |
| AUH (UniProt Q13825) | 0.011 | 0.486 (active) | – | -0.129 | -0.094 | 0.128 | 0.021 | -0.183 | 0.086 | 0.184 | – | 0.016 | 0.152 | 0.003 | -0.055 | 0.065 | -0.062 | -0.005 | 0.006 | – |
| BRMS1 (UniProt Q9HCU9) | -0.034 | – | -0.018 | – | 0.144 | – | – | -0.092 | -0.124 | -0.185 | – | – | 0.001 | – | – | -0.017 | 0.007 | 0.106 | – | – |
| BAIAP2 isoform 4 (UniProt Q9UQB8) | – | – | – | – | – | – | – | – | – | – | 0.147 | -0.034 | 0.288 | – | – | – | – | – | – | – |
| AASDH (UniProt Q4L235) | – | -0.445 (active) | 0.028 | -0.018 | 0.149 | 0.189 | -0.044 | -0.019 | 0.004 | 0.011 | -0.067 | -0.035 | 0.16 | -0.014 | -0.091 | – | -0.036 | – | -0.004 | 0.141 |
| ALDH2 isoform 2 (UniProt P05091) | 0.183 | 0.033 | -0.176 | – | -0.014 | -0.015 | 0.19 | – | -0.072 | – | 0.161 | – | 0.005 | – | 0.06 | -0.255 | – | 0.097 | -0.003 | – |
| BRD2 isoform 2 (UniProt P25440) | – | 1.76 (active) | – | 0.104 | 0.486 | 0.115 | 0.24 | -0.132 | 0.129 | 0 | -0.172 | -0.111 | -0.37 | 0.146 | -0.125 | – | 0.255 | – | -0.074 | – |
| BRAF, A0A2R8Y8E0 | – | – | – | -0.078 | – | – | – | – | – | – | – | – | -0.084 | 0.143 | – | – | – | – | – | 0.047 |
| AIF1 (UniProt P55008) | – | 0.047 | -0.727 (active) | 0.078 | – | 0.01 | -0.045 | – | – | – | 0.025 | – | – | 0.15 | 0.032 | – | – | – | -0.046 | – |
| ACSL6 isoform 1 (UniProt Q9UKU0) | – | – | -0.159 | 0.01 | -0.014 | 0.149 | -0.069 | -0.226 | -0.459 (active) | -0.041 | 0.177 | – | -0.076 | -0.048 | 0.155 | – | -0.007 | – | 0.021 | 0.08 |
